The record followed here is ChEMBL document CHEMBL1157539, “Thousands of chemical starting points for antimalarial lead identification” (Nature, 2010).

In the test the test system is Plasmodium falciparum. Put plainly: GSK_TCMDC: Inhibition of Plasmodium falciparum Dd2 in whole red blood cells, using parasite LDH activity as an index of growth. Test compounds present at 2uM. It counts as functional.
`CC(C)CNCc1ccc(-c2ccc(CNC3CCN(Cc4ccccc4)CC3)cc2)cc1.O=C(O)C(F)(F)F` came in with an Inhibition of 96%.

With `Cc1cccc2nc(-c3ccc(-c4ccc(CNCc5cccc(N)c5)cc4)cc3)[nH]c12.O=C(O)C(F)(F)F`, the Inhibition was determined as 84%.

Turning to `CN(c1ccccc1C(=O)Nc1cc(Cl)ccc1Oc1ccccc1)S(=O)(=O)c1ccccc1`, the Inhibition came out at 42%.

For `CC1(C)CCC(=Cc2ccc(Cl)cc2)CC1(O)Cn1ccnc1` (configuration not stated), the Inhibition is given as 74%.

`CO/C(=C\C=C\c1cc2cc(Cl)c(Cl)cc2[nH]1)C(=O)NCC(C)(C)CN(C)C` displayed an Inhibition of 27%.

`Cc1ccccc1N1CCN(c2ccc(C(=O)Nc3ccccc3)cc2)CC1`: the Inhibition is recorded as 91%.

In turn, `COc1cc(CNc2ccc(N3CCCC3)cc2)cc(Cl)c1OC` had an Inhibition of 94%.

Consider `Cl.N=C(NCCCc1ccccc1)c1cccc(C(=N)NCCCc2ccccc2)n1`, for which the Inhibition is 0%.

`O=C(NC1CC1)c1cnc(N2CCCC(c3ccccc3)C2)c(Cl)c1.O=C(O)C(F)(F)F` (configuration not stated) registered an Inhibition of 94%.

Take `CC(C)COc1ccc(Cl)cc1Cc1ccc(-c2nc3c(F)cccc3[nH]2)o1`: the Inhibition came to 47%.

Take `O=C(c1ccc(-c2ccc(-c3nc4cc(F)ccc4[nH]3)cc2)cc1)N1CCCCC1CN1CCC(O)C1` (configuration not stated): the Inhibition was 100%.

On to `CN(C)CCNC(=O)N1CCCN(c2ncnc3cc(-c4ccc(Cl)cc4)sc23)CC1.O=C(O)C(F)(F)F`, for which the Inhibition came to 21%.

As to `CN1CCC(NCc2cccc(-c3ccc(S(=O)(=O)NCCN4CCCC4)s3)c2)CC1.O=C(O)C(F)(F)F`, the Inhibition was 1%.

For the compound `COc1ccc(CN(C)CCCOc2ccc(NC(=O)C=Cc3ccc(C(C)(C)C)cc3)cc2)cc1OC`, the Inhibition is given as 87%.

In the case of `Cc1ccc(-n2cc(CNCCCn3ccnc3)c(-c3cccc(C)c3)n2)cc1`, the Inhibition is 36%.

`Cc1ccc2[nH]c(-c3ccc(C=CC(=O)NC4CCN(Cc5ccccc5)CC4)cc3)nc2c1`: the Inhibition amounted to 92%.

In turn, `CN(CCCNCc1cccc2ccccc12)CCCNCc1cccc2ccccc12.Cl` came in with an Inhibition of 94%.

In turn, `COc1ccc(CN2CCC(NCc3cccc(C(F)(F)F)c3)CC2)cc1.O=C(O)C(F)(F)F` registered an Inhibition of 8%.

Take `CCn1cc(-c2cc(C(=O)Nc3ccc(OC)cc3C)c3ccccc3n2)c(C)n1`: the Inhibition is given as 100%.

As for `CCCc1cc(Cc2cnc(N)nc2N)cc(CC)c1OC.Cl`, the Inhibition came out at 1%.

As for `CC1(C)CN2CCCC2c2cc(NC(=O)/C=C/c3ccccc3Cl)ccc21.Cl` (configuration not stated), the Inhibition came out at 76%.

Take `Cc1c(C(=O)N2CCc3cc4nccc(N5CCN6CCC[C@H]6C5)c4cc32)cnn1-c1ccc(C#N)cc1.Cl`: the Inhibition was 27%.

`O=C(NCCc1ccccc1)N(Cc1cccc(-c2ccc(CNCCc3ccccc3)cc2)c1)C1CCN(Cc2ccccc2)CC1.O=C(O)C(F)(F)F` had an Inhibition of 91%.

`NS(=O)(=O)c1cccc(-c2ccc3c(O)ncnc3c2)c1` gave an Inhibition of 100%.

Turning to `C[C@H](Cc1ccc(C[C@@H](C)NCC(O)c2cc(Cl)c(N)c(Cl)c2)cc1)NCC(O)c1cc(Cl)c(N)c(Cl)c1` (some centres not stated), the Inhibition was 50%.

In the case of `COc1ccc2nc(C)cc(NC3Cc4ccccc4C3)c2c1.Cl`, the Inhibition is on record as 13%.

In turn, `COc1ccc(CCN(C)CCOc2ccc(NC(=O)COc3ccc4sc5ccccc5c(=O)c4c3)cc2)cc1OC` returned an Inhibition of 91%.

In turn, `O=C(Cc1ccccc1)NC(c1ccco1)c1cc(Cl)c2cccnc2c1O` (configuration not stated) showed an Inhibition of 93%.

The compound `COc1cccc(OC(C)(C)c2nc(N[C@@H](C)c3ccccc3)c3cn[nH]c3n2)c1` returned an Inhibition of 69%.

Turning to `Cc1cccc2nc(-c3cccc(-c4ccc(NC(=O)C(C)CN5CCOCC5)cc4)c3)[nH]c12` (configuration not stated), the Inhibition is 30%.

In the case of `Cn1cncc1C(=O)Nc1cccc(-c2csc(-c3nc4ccccc4[nH]3)c2)c1`, the Inhibition is on record as 64%.

For the compound `CC(C)(C)OC(=O)N1CCN(c2ccccc2NC(=O)c2cccc(C(F)(F)F)c2Oc2ccc(F)cc2)CC1`, the Inhibition came out at 9%.

For the compound `COc1ccc(CNC2CCN(C)CC2)cc1-c1ccc(S(=O)(=O)NCCN2CCCC2)s1.O=C(O)C(F)(F)F`, the Inhibition came out at 1%.

`CCOC(=O)c1ccc(NC(=O)Nc2ccc(Cn3ncc(N4CCCNCC4)c(Cl)c3=O)cc2)cc1.O=C(O)C(F)(F)F` gave an Inhibition of 58%.

In the case of `O=C(c1ccc(-c2ccc(-c3nc4ccccc4[nH]3)s2)cc1)N1CCCCC1CN1CCC(O)C1` (configuration not stated), the Inhibition was 55%.

`CCCCc1ccc(-c2nc(NC(=O)Nc3[nH]c(-c4ccccc4)nc3C(=O)OCC)c(C(=O)OCC)[nH]2)cc1` came in with an Inhibition of 26%.

The compound `Cc1ccc([N+](=O)[O-])cc1NC(=O)N(CC(O)c1ccccc1)C1CCCCC1` (configuration not stated) gave an Inhibition of 98%.
